Screens as filed in PubChem.
TLR4-MyD88 BLA: TLR4-MyD88 interaction inhibition in cells; HeLa CL3-4 TLR4/MyD88 BLA complementation, FRET ratio; O00206+Q99836; inhibition, % at 8.4 µM; AID 861; actives 0.18% (n = 200,000); in the data active = inhibition above about 25%;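 note: 0% = vehicle and 100% = reference inhibitor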
LANA-H2A inh: blocks KSHV LANA binding to histone H2A/H2B | cell-free LANA-H2A/H2B peptide, fluorescence polarization | inhibition, % (concentration not given with the values) | actives 0.6% (n = 320,000) | AID 2629; in the data active = inhibition mostly above about 10%, no sharp cut-off; inactive = mostly below about 6.7%
TLR9-MyD88 inh: TLR9-MyD88 interaction inhibition | inhibition, % at 4.98 µM | AID 504734 | actives 0.21% (n = 340,000) | CHO BLA complementation TLR9-MyD88, CCF4 FRET ratio;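 active = inhibition above the mean over all tested compounds plus 3 SD, cut at about 21% in these data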;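 note: 0% = DMSO only wells and 100% = clavulanate BLA inhibitor control wells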
Rtt109 HAT inh: C. albicans Rtt109 histone acetyltransferase inhibition. purified Rtt109/Vps75, ThioGlo CoA-SH fluorescence, 4 h. inhibition, % at 34.9 µM. actives 0.16% (n = 330,000). AID 540336;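 active = inhibition of at least 50% in every replicate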
NOD2-RIPK2 inh: inhibitors of human NOD2-RIPK2 interaction. CHO BLA complementation NOD2-RIPK2, CCF4 ratio. O43353. actives 0.38% (n = 360,000). inhibition, % at 4.98 µM; in the data active = inhibition above about 21%;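 note: 0% = vehicle only and 100% = reference blocker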
HTR2A ag: mouse HTR2A agonism via beta-arrestin recruitment. CHO-K1 mHTR2A beta-arrestin complementation, luminescence; percent of 30 µM serotonin response. activation, % at 7.6 µM. actives 0.66% (n = 360,000). AID 624169;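 active = activation above a run cutoff, the mean activation of all tested compounds plus 3 SD, cut at about 14% in these data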;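 note: 0% = plate median of compound wells and 100% = 30 µM serotonin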
MOR ag counter: activates human mu opioid receptor in HTR2A counterscreen. shares compounds with HTR2A ag. U2OS OPRM1 beta-arrestin PathHunter, luminescence; DMSO 0%, DAMGO 9.3 µM 100%. activation, % at 9.3 µM. actives 5.3% (n = 2,300). AID 624380;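 active = mean activation above the mean of DMSO-only wells plus 3 SD, cut at about 0.5% in these data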
m5-HT2A ag conf: mouse HTR2A agonism confirmed. shares compounds with HTR2A ag. CHO-K1 PathHunter beta-arrestin recruitment, luminescence; DMSO 0%, 30 µM serotonin 100%. activation, % at 7.6 µM. actives 19% (n = 2,300). AID 624381;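 active = mean activation across triplicates above the hit threshold derived in the original primary screen, cut at about 15% in these data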
* hit, by the source's call; / = no result given. Shown are actives, neighbours in structure and some others; about 1.8% of the full set was active somewhere.

SMILES | TLR4-MyD88 BLA | LANA-H2A inh | TLR9-MyD88 inh | Rtt109 HAT inh | NOD2-RIPK2 inh | HTR2A ag | MOR ag counter | m5-HT2A ag conf
O=C(Cn1cnc([N+](=O)[O-])n1)c1ccc(O)c(O)c1 | / | -2.4 | 1.0 | 0.6 | -6.3 | -0.3 | / | /
CC1CCCC(NC(=O)Cn2cc([N+](=O)[O-])ccc2=O)C1C (stereo unspecified) | / | 6.8 | 10.7 | 1.6 | -0.7 | -0.2 | / | /
O=C(Nc1cccc(-n2cccn2)c1)C1CCCN(Cc2ccccc2F)C1 (stereo unspecified) | / | -1.0 | -10.2 | 0.9 | -19.2 | -7.2 | / | /
C[C@@H]1ON(C)[C@H]2C[C@H]3c4[nH]c5ccccc5c4CCN3C[C@@H]12 | / | / | 0.3 | / | -5.4 | 21.7* | 0.0 | 13.3
CC1(C(=O)Nc2cccc(OC(F)(F)F)c2)Cc2c(-c3ccc(C(N)=O)cc3)ccnc2O1 (stereo unspecified) | / | / | / | / | 3.4 | -8.1 | / | /
CC(C(=O)O)c1ccc(C(=O)c2cccs2)cc1 (stereo unspecified) | / | 2.3 | -4.3 | 8.0 | -7.4 | 18.2* | -0.5 | 49.5*
O=C(NCc1ccc(F)cc1)C(=O)NCC1OCCN1C(=O)c1ccc(Cl)cc1 (stereo unspecified) | 8.4 | 0.7 | 1.8 | -4.9 | -3.2 | 23.9* | -0.6 | -4.3
CCn1c(=O)c(C(=O)CN2CCN(S(=O)(=O)c3ccc(C)cc3C)CC2)c(N)n(Cc2ccccc2)c1=O | -4.9 | -0.8 | -0.7 | 14.8 | -8.0 | 16.1* | -0.4 | -5.1
Cc1ccc(-c2ccc(/C=C3\SC(N4CCOCC4)=NC3=O)o2)cc1 | 11.2 | -7.4 | -2.3 | 10.3 | 5.9 | 14.5* | 0.2 | 38.9*
CCCCn1nc(C(=O)NCC(c2cccs2)N2CCOCC2)c2ccccc2c1=O (stereo unspecified) | / | 4.6 | 6.9 | 0.5 | 1.3 | 3.7 | / | /
COc1ccc(S(=O)(=O)N2CCC(C(=O)NCCC(=O)NCc3ccncc3)CC2)cc1 | / | -1.8 | -0.9 | -0.3 | 2.8 | -3.0 | / | /
COc1ccc(C2=CC(c3ccc(F)cc3)n3nnnc3N2)cc1 (stereo unspecified) | 7.2 | 5.8 | 20.1 | -98.4 | 10.3 | 2.2 | / | /
O=C1NC[C@@H](CCCCN2CCN(CCc3ccc(O)cc3)C(=O)C2=O)N(Cc2ccccc2)C1=O | / | / | / | / | -8.4 | 2.1 | / | /
COc1cccc(C(=O)NCC(=O)OCC(=O)Nc2cc(OC)c([N+](=O)[O-])cc2C)c1 | 9.4 | 2.2 | -1.2 | 11.5 | -0.3 | 17.0* | -0.7 | -4.3
COc1ccc(-n2ncc3c(=O)n(CC(=O)N(C(C)C)C(C)C)cnc32)cc1 | / | -1.2 | 5.6 | 2.2 | -3.9 | 36.8* | -0.8 | -3.7
OC(c1ccccc1)(c1nc(-c2cccc(F)c2)cs1)C(F)(F)F (stereo unspecified) | / | / | / | / | 3.5 | 2.1 | / | /
C[C@H](NC(=O)N1CCn2c1nc1ccccc12)C(=O)NC1CC1 | / | 4.3 | 5.0 | -0.1 | 3.6 | 0.8 | / | /
Cc1ccc2nccc(C(=O)N3CCCC(Nc4ccc(F)cc4)C3)c2c1 (stereo unspecified) | / | 3.1 | -4.5 | 1.7 | 7.7 | 17.6* | -0.6 | -2.2
CCCCCCCCCc1nc2sc3c(c2c(=O)n1NC(=O)c1ccccc1[N+](=O)[O-])CC(C)(C)OC3 | -10.2 | 0.8 | -7.1 | 0.4 | -5.7 | 1.4 | / | /
CN1CCC(N(C)C(=O)/C(C#N)=C\c2ccc(OC(F)F)cc2)CC1 | / | / | 7.0 | 6.6 | -8.6 | 0.1 | / | /
CN(C)CCN(Cc1ccccc1)C(c1cc2ccccc2o1)c1nnnn1C(C)(C)C (stereo unspecified) | / | / | / | / | -1.4 | -9.3 | / | /
O=C1NC(c2cccc(OCc3ccccc3)c2)Nc2ccccc21 (stereo unspecified) | / | / | -1.9 | 4.3 | -1.7 | 0.7 | / | /
Cc1cc(NC(=O)CSc2c3c(nc4ccccc24)CCC3)no1 | 3.4 | 0.6 | 0.7 | -8.8 | -8.3 | 15.2* | -0.6 | -5.1
